Inconclusive results are not listed. Values without a mark were called inactive. Active and inactive are the calls of the source. The call rests on the fitted dose curve; in most records, active means well fitted cell-killing curve with a large enough effect in the repeat runs; inconclusive means weak or mixed curves, or effect the other way; inactive means flat fitted curve, though single readings scatter.
On the % scale 0 is the no-effect control and ±100 the full control effect.

The assay can be described thus: qHTS assay to identify small molecule agonists of the TGF-beta/Smad signaling pathway - cell viability counter screen (AID 1346829). Further: top concentration of the series differs between compounds; nearly all actives have a fitted effect of over 45% in size. As to conditions: SBE-bla HEK293T viability, CellTiter-Glo luminescence, 5 h; series mostly up to 76.8 µM; activity change, negative = cytotoxicity: at the top concentration. The text has this: National Center for Advancing Translational Sciences [NCATS]
NIH Chemical Genomics Center [NCGC]
U.S. Environmental Protection Agency [EPA]
National Institutes of Environmental Health Sciences [NIEHS]
National Toxicology Program [NTP]
U.S. Food and Drug Administration [FDA]
Transforming growth factor beta (TGF-beta) superfamily consists of a large number of structurally related dimeric proteins that act as hormones or local mediators in regulating a wide range of biological functions. This superfamily includes TGF-betas themselves, the bone morphogenetic proteins (BMPs) and the activins. These ligands induce oligomerization of serine/threonine receptor kinases and phosphorylate the cytoplasmic signaling molecules of Smad protein family. CellSensor SBE-bla HEK 293T cell line (Life Technologies, Carlsbad, CA), responsive to TGF-beta was used to screen Tox21 10K compound library for identification of agonists/antagonists of the Smad signaling pathway. This cell line contains a beta-lactamase reporter gene under control of the Smad binding element (SBE) stably integrated into HEK 293T cells. Also cytotoxicity of the compounds was tested in parallel by measuring the cell viability using CellTiter-Glo assay system in the same wells.
Tox21 Assay Protocol Summary:
SBE-bla HEK 293T cells were dispensed at 4,000/well in 6 uL of assay medium into black wall/clear-bottom 1536-well plates using a Multidrop Combi (ThermoFisher Scientific, Waltham, MA) dispenser. After the assay plates were incubated at 37 C and 5% CO2 for an overnight, 23 nL of compounds dissolved in DMSO, positive controls or DMSO only was transferred to the assay plate by a Pintool station (Kalypsys, San Diego, CA). The assay plates were incubated at 37 C and 5% CO2 for 5 hr. One uL of LiveBLAzer B/G FRET substrate (Life Technologies) was added using a Flying Reagent Dispenser (FRD, Aurora Discovery, San Diego, CA) and the plates were incubated at room temperature for 2 hr. Fluorescence intensity (405 nm excitation, 460 nm and 530 nm emissions) was measured using an Envision plate reader (PerkinElmer, Shelton, CT). For cytotoxicity read, 4 uL of CellTiter-Glo reagent (Promega Corporation, Madison, WI) was added to each well of the assay plates using FRD. After 30min incubation at room temperature, the luminescence intensity was measured using ViewLux plate reader (PerkinElmer).
On the technique in general: qHTS replaces the single test concentration by a dilution series.
On to `O=c1[nH]cnc2[nH]ncc12`, for which the outcome was inactive.

Take `CC(=O)CCC=C(C)C`: the call was inactive.

In the case of `C[C@]12CC[C@@H]3c4ccc(O)cc4CC[C@H]3[C@@H]1C[C@@H](O)[C@@H]2O`, the molecule was classed as inactive.

On to `O=C1CCCC1`, for which the result was inactive.

With `CC1(C)NC(=O)NC1=O`, the molecule was classed as inactive. On to `CCCCCCCCCCCCCCCCO`, for which the outcome was inactive. Consider `COCCCN`, for which the call was inactive. On to `CC(C)c1cccc(C(C)C)c1`, for which the “activity change, negative = cytotoxicity” value is 7.35%. Turning to `Cc1ccc(C(C)C)c(O)c1`, the outcome was inactive. Turning to `CN(C)c1ccc(Cc2ccc(N(C)C)cc2)cc1`, the call was inactive. The same measure, in the same setting: in the case of `CCCCCCCO` it was “inactive”; in that of `Clc1ccccn1`, “inactive”. On the same count and under the same terms, as for `C[Si]1(C)O[Si](C)(C)O[Si](C)(C)O[Si](C)(C)O1`, the entry is “inactive”; as for `CN(C)c1ccc(O)c2c1C[C@H]1C[C@H]3[C@H](N(C)C)C(=O)C(C(N)=O)=C(O)[C@@]3(O)C(=O)C1=C2O`, “inactive”; as for `COc1ccc(CCC(C)=O)cc1`, “inactive”. Same read-out and setting: as for `N[C@H](Cc1c[nH]c2ccccc12)C(=O)O`, the entry is “inactive”; as for `O=C1c2ccccc2CCc2ccccc21`, “inactive”. As for `C=C(C)C(=O)OCC(C)C`, the molecule was classed as inactive. Take `CCCCCCC=O`: the outcome was inactive. Take `CC(CCl)OP(=O)(OC(C)CCl)OC(C)CCl` (stereo not given): the call was inactive. Still for that read-out and setting: in the case of `O=C(O)Cn1c(=O)n(Cc2ccc(Br)cc2F)c(=O)c2ccc(Cl)cc21` it was “inactive”. On the same count and under the same terms, in the case of `COc1ccc(C)cc1N` it was “inactive”; in that of `Nc1ccc(Cl)c(N)c1`, “inactive”.

Regarding `COc1ccc(N)c(C)c1`, the molecule was classed as inactive. With `CCCCCCCCCCN`, the result was inactive. Same read-out and setting: in the case of `Cc1ccc2ncccc2c1` it was “inactive”; in that of `CC(O)CC(C)(C)O` (stereo not given), “inactive”.

Take `CC1(C)CC(N)CC(C)(CN)C1` (stereo not given): the molecule was called inactive. For the molecule `NCCNCCN`, the result was inactive. For the molecule `C=CC(=O)OCCC(=O)O`, the molecule was called inactive. Same read-out and setting: as for `CC(=O)CC(C)(C)O`, the entry is “inactive”; as for `CC(C)CC(=O)CC(C)CC(C)C` (stereo not given), “inactive”. Turning to `CCNc1cccc(C)c1`, the molecule was classed as inactive. With `O=S(=O)(O)c1ccccc1`, the molecule was called inactive. Same read-out and setting: in the case of `CC(=O)OC1CC(C)OC(C)O1` (stereo not given) it was “inactive”; in that of `O=C(O)CCCCCCCCC(=O)O`, “inactive”; in that of `Nc1nc(N)nc(-c2ccccc2)n1`, “inactive”.

On to `COCCOC(=O)c1ccccc1C(=O)OCCOC`, for which the result was inactive. Same read-out and setting: as for `CCO[Si](CCCN)(OCC)OCC`, the entry is “inactive”; as for `O=C(OCC1CCC2OC2C1)C1CCC2OC2C1` (stereo not given), “inactive”.
